From article PMC7819943, “Rice protein-binding microarrays: a tool to detect cis-acting elements near promoter regions in rice”
Over roughly 68,000 sequences, “fluorescence intensity (a.u.)” has its median near 9,100; the highest 2% begin near 16,000. The entries come from a sample that favours the highest values as a whole.

target: OsWRKY34 (Oryza sativa, UniProt Q0JBA9 1-250); test: protein-binding microarray (RPBM); PBS, 2% BSA, 51.3 ng/ul salmon testes DNA, 50 uM zinc acetate, 200 nM TF, 25 C, 1 h; high values mean tight binding; conditions: protein: recombinant; tags: N-terminal polyhistidine and DsRed monomer fusion (pET32a); label: CyDye5-dUTP incorporated in the synthesized complementary strand; 3' TTTTT single-stranded linker to array surface; dsDNA, one strand shown
Sequence (Q0JBA9 entry or part of it): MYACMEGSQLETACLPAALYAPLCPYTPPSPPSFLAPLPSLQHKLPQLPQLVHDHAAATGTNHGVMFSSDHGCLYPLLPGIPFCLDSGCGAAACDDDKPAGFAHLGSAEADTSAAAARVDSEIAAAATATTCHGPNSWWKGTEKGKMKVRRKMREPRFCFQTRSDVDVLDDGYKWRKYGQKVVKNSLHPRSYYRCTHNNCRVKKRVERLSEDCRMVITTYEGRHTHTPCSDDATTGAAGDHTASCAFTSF
In short: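 The binding signal for each feature is its fluorescence intensity in arbitrary units. An Axon 4000B scanner was used to read a custom Agilent array that had been made double-stranded with Cy5-dUTP primer extension, blocked with 2% BSA, incubated at 25 °C for 1 h with 200 nM protein in PBS, 2% BSA, salmon testes DNA and 50 µM zinc acetate, and washed. The protein was an N-terminal polyhistidine–DsRed transcription factor fusion from E. coli BL21-CodonPlus, purified on Ni–NTA.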

Sequence	binding signal
ACTGTTCGTTTTTCCACTTAAGTTCTGCTTGGTTTTTTTTCGGAGTCACCTAGTGCAG	16600 fluorescence intensity (a.u.)
CACTATTCCTTTCCGGATTGCTTCTGCGTTCTACTTGATGCGGAGTCACCTAGTGCAG	11000 fluorescence intensity (a.u.)
AACAGGCATGGTTTCCTTCGTCGTTTCTACTAGCAGTTGCCGGAGTCACCTAGTGCAG	11900 fluorescence intensity (a.u.)
CGCCGTTGACTTTTTAAAATTTGTTTGACCGTTCGTCTTACGGAGTCACCTAGTGCAG	30700 fluorescence intensity (a.u.)
CCTAGACCCCTTCTCACGCCGCCAGCCCGTCACACCGAGTCGGAGTCACCTAGTGCAG	8790 fluorescence intensity (a.u.)
CATACTGTTCCACTCGCCCTCGTTTTCTCCGCCACCGAGCCGGAGTCACCTAGTGCAG	8450 fluorescence intensity (a.u.)
TGTCTCAACAACAAGCTCTGTGTGCTGCAGTGTCATTCCACGGAGTCACCTAGTGCAG	8160 fluorescence intensity (a.u.)
CGCTTCCTGTTGTGATTATGTAATCTTGTATTCTTGTTGACGGAGTCACCTAGTGCAG	11600 fluorescence intensity (a.u.)
GGAGGGGTTGGAAAAATTCGGTGTTCGTGGCCGCCTTCACCGGAGTCACCTAGTGCAG	13400 fluorescence intensity (a.u.)
TTCTTTCTTTTTTGGCGGGGACTACTCTTTACTTGAACCTCGGAGTCACCTAGTGCAG	12400 fluorescence intensity (a.u.)
TTTGCAGGTTTCGTTTGCATTTGCGGGGCGGGCATATATGCGGAGTCACCTAGTGCAG	21600 fluorescence intensity (a.u.)
CTCCCTCCGTTTCAAAATGTTTGACACCGTTGACTTTTTACGGAGTCACCTAGTGCAG	28300 fluorescence intensity (a.u.)
CTCTTGCTCTGCTCTGTTTTTGGCCCATCCTCACCCACAACGGAGTCACCTAGTGCAG	10600 fluorescence intensity (a.u.)
GGCTTGATTTCTTCTTTTTTCTAATTTTCATATGGCTATTCGGAGTCACCTAGTGCAG	9800 fluorescence intensity (a.u.)
GCTTTGAACACTCATCTCCTCACCGTGTTTGTTAGAGCTCCGGAGTCACCTAGTGCAG	11200 fluorescence intensity (a.u.)
ATGGATGGGGATTCATTTGTTTGGTGAGTAGTGGTCGGGTCGGAGTCACCTAGTGCAG	9800 fluorescence intensity (a.u.)
TTTATTTTTTTTGTTACTTTTGGGATAAATTTACAATTACCGGAGTCACCTAGTGCAG	9060 fluorescence intensity (a.u.)
AAATATTTGACGCCGTTGACTTTTTTAAATATGTTTAACCCGGAGTCACCTAGTGCAG	27200 fluorescence intensity (a.u.)
CTTAGGGTCGGGAAGGGGAGAGGCGGTGGCGGGCGGCTGACGGAGTCACCTAGTGCAG	13400 fluorescence intensity (a.u.)
TAGATTCTCTTTCTATTTTCTTTCCACTTAGCTTAGATATCGGAGTCACCTAGTGCAG	9100 fluorescence intensity (a.u.)
GAGGTGTGTGTTCGTAGAGATGAGTGCGTGCGCGTTGTGACGGAGTCACCTAGTGCAG	9140 fluorescence intensity (a.u.)

Sequence	binding signal
CTTCTGCTTGGTGTGTTGTGTGTTTTACCTTGAGTTATCTCGGAGTCACCTAGTGCAG	8480 fluorescence intensity (a.u.)
TTACACGCCTAATCATCGAAAACCTAATCTTATGCTTTCTCGGAGTCACCTAGTGCAG	8790 fluorescence intensity (a.u.)
TGTCTCTCTTTGACATCTTGTTTCCCATAACCTAAAGATACGGAGTCACCTAGTGCAG	8260 fluorescence intensity (a.u.)
CACCGCCGAACGCACGATTTCTTCCCGACGCTGTCACTTGCGGAGTCACCTAGTGCAG	8190 fluorescence intensity (a.u.)
TTGACATCCTACGTTTGTGTTCCTCGTCACTCCACTATCGCGGAGTCACCTAGTGCAG	8040 fluorescence intensity (a.u.)
ACTGCCCTTATCATTTCCGATTCCGTTTCCGAGAAAATATCGGAGTCACCTAGTGCAG	9240 fluorescence intensity (a.u.)
ATCTCCGTCGGTGGGGAAAAGGAGGTGGGGAGGGGAGGAGCGGAGTCACCTAGTGCAG	18800 fluorescence intensity (a.u.)
GGTCTCAGGTTGTCACTTTTCTATCCAGATTTATCGTAGTCGGAGTCACCTAGTGCAG	8110 fluorescence intensity (a.u.)
ATTTTGGTACTACTCTATATTTTAGTTTGCAGCTTGTGCTCGGAGTCACCTAGTGCAG	10600 fluorescence intensity (a.u.)
GTGTCTTGTGCGTTTGCTCTCTCGCGAACCATTCCACAGACGGAGTCACCTAGTGCAG	8380 fluorescence intensity (a.u.)
CACCATTGGGATGGGTGCCTATTTCTTGGAGACCGTTGACCGGAGTCACCTAGTGCAG	17300 fluorescence intensity (a.u.)
CACCTTGACTCAGCGTGGTTGACTCTAGTCAACTTGTCACCGGAGTCACCTAGTGCAG	10400 fluorescence intensity (a.u.)
GACGTATCATAGTCTCTGTTTAGATTTCTAGTACTATGATCGGAGTCACCTAGTGCAG	9340 fluorescence intensity (a.u.)
TATACCTCTCTCTCTCTCTCTCTCTCTCTCTCTCTCTCTTCGGAGTCACCTAGTGCAG	8280 fluorescence intensity (a.u.)
GTGTGTTATTTTCTTCCACTCTTTAGTTTTCACTTTTTGACGGAGTCACCTAGTGCAG	9240 fluorescence intensity (a.u.)
GCGGCAGGTTTCGGCGGCGGGGCGGGCGGCAGGTGTCGGCCGGAGTCACCTAGTGCAG	20000 fluorescence intensity (a.u.)
GGCGTTATATCTGGTTTTGTGGCTGAGGGAGGTAATTTAGCGGAGTCACCTAGTGCAG	11700 fluorescence intensity (a.u.)
TGTGGTGTGCTTGAGGTGCTTTTGAGTTTTAAATAGATTACGGAGTCACCTAGTGCAG	8520 fluorescence intensity (a.u.)
CGGCGTCTCTACCTCTACGAATCAGGTCAGGCTTCGATCCCGGAGTCACCTAGTGCAG	8380 fluorescence intensity (a.u.)
TTCGAGCACATCTACTTCGCGCTCCCAAACTCCGTGGTGTCGGAGTCACCTAGTGCAG	8080 fluorescence intensity (a.u.)
GTTGACCGTTGACCTTTTTGTGGGTCAACTCAATCAAGACCGGAGTCACCTAGTGCAG	16600 fluorescence intensity (a.u.)

Sequence	binding signal
TTATTTCCGCAAATCGTTCGCTATCCGGTATATTTTTGCACGGAGTCACCTAGTGCAG	17300 fluorescence intensity (a.u.)
ATGGTGGTTCTAATTCTGTTGGTTGACTGCTCTCTGAAATCGGAGTCACCTAGTGCAG	13300 fluorescence intensity (a.u.)
CCTACCTCCTACTCCTTATCCTCCACTTCGTCGCATTACACGGAGTCACCTAGTGCAG	8750 fluorescence intensity (a.u.)
TCATCTTGCTTTCCCCTTCTTCGCCCACGCGGCCGCGGCCCGGAGTCACCTAGTGCAG	8620 fluorescence intensity (a.u.)
GCGCCCTCCGACTCCGACGGCTTCTTGTTCTCGTTGACGCCGGAGTCACCTAGTGCAG	8950 fluorescence intensity (a.u.)
CGTCTTGTCTTGGCGTATGTTGGCTTGTATGTTGTTCCGTCGGAGTCACCTAGTGCAG	10500 fluorescence intensity (a.u.)
CCGTTGACTTTTTAGTACATGTTTAACCGTTCGTCTTATTCGGAGTCACCTAGTGCAG	38600 fluorescence intensity (a.u.)
TCTGTTATATTTACTATCCATACTATACGTGTAAATTTTACGGAGTCACCTAGTGCAG	10200 fluorescence intensity (a.u.)
TTCGTTTTGACTTTTTTCTTAGTAAAACTTTTATGTTTGACGGAGTCACCTAGTGCAG	11600 fluorescence intensity (a.u.)
TCTGCGAGGAAGAACCCATTCAGATTACGCTGCATTTTTTCGGAGTCACCTAGTGCAG	8660 fluorescence intensity (a.u.)
AAAAACTGGGCCAGCTTTTTGTTTTTTTTACCACCCACAGCGGAGTCACCTAGTGCAG	9010 fluorescence intensity (a.u.)
GGTGCTCCGCCTCCCGGGGCAGGGTTTCAAGAGGGTGGGTCGGAGTCACCTAGTGCAG	10700 fluorescence intensity (a.u.)
TCAGTGTTGAGTAGGGTTGGCAGGCGAGCACGCAGTAATGCGGAGTCACCTAGTGCAG	8190 fluorescence intensity (a.u.)
GCTTTTTTTTTTTCTTTCTTTCTTTTTCCCCTTCGGCTTCCGGAGTCACCTAGTGCAG	12500 fluorescence intensity (a.u.)
CTCCATATTTTAATGTATGCCGCCGTTGACTTTTTGTTTACGGAGTCACCTAGTGCAG	20200 fluorescence intensity (a.u.)
ACGGGGCGCATTTATTCATCCCCACCTTTGTTCATCAGTTCGGAGTCACCTAGTGCAG	11600 fluorescence intensity (a.u.)
ATCTCCGGCGTTTTTCAACCGTATGGCAATGATCATCCTTCGGAGTCACCTAGTGCAG	11100 fluorescence intensity (a.u.)
TACTTGCACTTTACTATATTCTTGCTGTTACGCACCACATCGGAGTCACCTAGTGCAG	14600 fluorescence intensity (a.u.)
ACTAAGTGCGTGATTGTTTCAGATTTGTTTGGGTTGCGGTCGGAGTCACCTAGTGCAG	9410 fluorescence intensity (a.u.)
AGGATCTTTATACACATAGCTACCACAATGGCTACAATTACGGAGTCACCTAGTGCAG	8130 fluorescence intensity (a.u.)
CTGATTATACCATTGTTTTCGTTGCAACTAAATCTTGATACGGAGTCACCTAGTGCAG	9280 fluorescence intensity (a.u.)

Sequence	binding signal
TGAATTGGGAAATTTCGGTGTTTTTTTTCTTCTTTTTTTTCGGAGTCACCTAGTGCAG	8740 fluorescence intensity (a.u.)
AAACGAATAGTCAAACGTTGATCGAAAAGTCAACGGCGTCCGGAGTCACCTAGTGCAG	19300 fluorescence intensity (a.u.)
AGCTGGTCATATTCTATGTTGATTATCTTCATGGTATGAACGGAGTCACCTAGTGCAG	9730 fluorescence intensity (a.u.)
ATACGTCATTTGTATTTGAGTCGGTTTTTAAGTTCCTCCGCGGAGTCACCTAGTGCAG	12200 fluorescence intensity (a.u.)
CCTACACACGAAACCTCCGCGCCTCATCCGGGCTTCGCGACGGAGTCACCTAGTGCAG	10600 fluorescence intensity (a.u.)
ACTGGTCGAACCTTGGCGGGGAGGGGCCGGCCGGCCTCATCGGAGTCACCTAGTGCAG	8640 fluorescence intensity (a.u.)
ATCACTCTTCTTGGTCGTTCTTGCCATTCTTGTACCGCGACGGAGTCACCTAGTGCAG	18200 fluorescence intensity (a.u.)
GACACGGAAAATCATGGTTTGACTTTTTTTTTTGGGACGGCGGAGTCACCTAGTGCAG	19400 fluorescence intensity (a.u.)
TAGGGGTGGGCATTCGGTCTAACTGAAAATTTCGGTCTCGCGGAGTCACCTAGTGCAG	13500 fluorescence intensity (a.u.)
AGATGATGTCATTGACCATACAAGTTGAAAATAGGAGCAACGGAGTCACCTAGTGCAG	63300 fluorescence intensity (a.u.)
AGTAGGTTGTTGGTTTTGTACCTTTGGGCTCTTTGCCTTTCGGAGTCACCTAGTGCAG	10900 fluorescence intensity (a.u.)
GTTCTCTAGCCGCTTGTGATACTCGCAATCCTAAACCACGCGGAGTCACCTAGTGCAG	8410 fluorescence intensity (a.u.)
CTGCCGCGCTTCGTCGCCGCGCTCGCCCGTCTTTCGCTCTCGGAGTCACCTAGTGCAG	8230 fluorescence intensity (a.u.)
TGGCTTATCTCGTTTTGTATATCATCTTCTTAATCTTTTTCGGAGTCACCTAGTGCAG	10500 fluorescence intensity (a.u.)
TTGGGGTCGAGATATCCGGTTTTGTGGTTTAGGGTCATGTCGGAGTCACCTAGTGCAG	9090 fluorescence intensity (a.u.)
TACATGTCTTAGAGCTACACATCTCTGATTTTTTTTTACACGGAGTCACCTAGTGCAG	8950 fluorescence intensity (a.u.)
CCTTCTCGGGCTTTGTTGTACGTATGCGTCTCGTGTTGGGCGGAGTCACCTAGTGCAG	8780 fluorescence intensity (a.u.)
CTGCTCTAACTGAAGTGCCAGGTGACTTGCTTGGTTGGTTCGGAGTCACCTAGTGCAG	18300 fluorescence intensity (a.u.)
AACAATCACCTAGGCTAAATGTTACTTCCTCCGTTTCACACGGAGTCACCTAGTGCAG	9190 fluorescence intensity (a.u.)
CACATTGCGTCTTGTAGTCTGTATTGTAGCTGACTATATACGGAGTCACCTAGTGCAG	8820 fluorescence intensity (a.u.)
TTGTCTCCTATCTTGTGCCGTGCCTTCTTAAACCATTGCTCGGAGTCACCTAGTGCAG	8610 fluorescence intensity (a.u.)
